Compound activity: PubChem BioAssay, National Center for Advancing Translational Sciences (NCATS)
FMDV FLuc = FMDV antiviral activity by firefly signal | FMDV antiviral cell assay, firefly luciferase signal | Potency, µM (highest dose often 57.5 µM), for the others: top-dose activity change, negative = inhibition, most hits filed as inhibitors | 120,000 compounds, 0.23% hits | AID 1745856; further: nearly all actives have a fitted effect of over 60% in size
FMDV RLuc = antivirals against foot and mouth disease virus replicon; FMDV replicon cells, Renilla luciferase signal; Potency, µM (series often up to 57.5 µM), without a hit: top-dose activity change, negative = inhibition, actives largely listed as inhibitors; 120,000 compounds, 0.32% hits; AID 1745857; further: nearly all actives have a fitted effect of over 55% in size
An asterisk follows results filed as active; [ ] = another dose, or the depositor's remark. An excerpt weighted towards active compounds, which were near 0.51% of everything screened. The call rests on the fitted dose curve. On the % scale 0 is the no-effect control and ±100 the full control effect; potency means the concentration at half of the fitted maximal effect.

Cc1nc2cc(-c3ccccc3)nn2c(C)c1CCC(=O)Nc1ccc(F)cc1F was read as FMDV FLuc inconclusive and FMDV RLuc -8%.
Screening Cc1ccc(Cl)cc1-n1ncc2c(N3CCN(Cc4ccccc4)CC3)ncnc21 returned FMDV FLuc 22µM* and FMDV RLuc 35µM*.
Screening CCN(CC)c1cc(C)nc(Nc2ccc(NS(=O)(=O)c3ccc(OC)c(OC)c3)cc2)n1 returned FMDV FLuc inconclusive and FMDV RLuc -61%.
Cc1nc(CN2CCN(S(=O)(=O)c3ccccc3Cl)CC2)cs1 was read as FMDV FLuc -11% and FMDV RLuc -5%.
Screening Nc1nccnc1C(=O)NCc1ccnc(Oc2ccc(F)cc2)c1 returned FMDV FLuc inconclusive and FMDV RLuc 13µM*.
For COc1ccc(CNCCc2ccc(F)cc2)cc1 the results were FMDV FLuc 0% and FMDV RLuc 4%[1.06 µM].
`Cc1cc(N2CCCC2)nc(Nc2ccc(NS(=O)(=O)c3ccc(Br)cc3)cc2)n1` gave FMDV FLuc 32µM* and FMDV RLuc -17%.
Screening COc1ccc(CNC(=O)c2ccc3c(c2)NC(=O)CCS3)cc1OC returned FMDV FLuc 0% and FMDV RLuc 0%.
`C#CCN1CCC(C(=O)NCCNC(=O)c2ccccc2)CC1` gave FMDV FLuc -10% and FMDV RLuc -4%.
`O=c1c2cnc(N3CCc4ccccc4C3)nc2ccn1-c1ccccc1` gave FMDV FLuc 25µM* and FMDV RLuc inconclusive.
Screening CN(Cc1ccccc1)C(=O)CSc1ncnc2ccccc12 returned FMDV FLuc 37% and FMDV RLuc -11%.
Screening CC(=O)Nc1ccc(-c2nc(NC3CCCCC3)sc2C)cc1 returned FMDV FLuc 15% and FMDV RLuc 5%.
`CCOC(=O)Cc1ccc(NC(=O)n2ncc3cc(Cl)ccc32)cc1` gave FMDV FLuc 7.9µM* and FMDV RLuc 7%.
`Cc1sc(NC(=O)c2ccccc2)c(C(c2cccs2)N2CCN(C)CC2)c1C` (configuration not stated) gave FMDV FLuc 37% and FMDV RLuc -5%.
Screening Cc1cccc(NC(=O)c2sc3nc4c(cc3c2N)CN(Cc2ccccc2)CC4)c1 returned FMDV FLuc 97% and FMDV RLuc -6%.
Screening Cc1cccc(-c2noc(-c3ccc(N4CCOCC4)c([N+](=O)[O-])c3)n2)c1 returned FMDV FLuc -23% and FMDV RLuc 2%.
O=C(/C=C/N1CCC(Cc2ccccc2)CC1)C(F)(F)F was read as FMDV FLuc -16% and FMDV RLuc inconclusive.
Screening CC(Sc1ncnc2nc[nH]c12)C(=O)NCCc1ccc(Cl)cc1 (configuration not stated) returned FMDV FLuc 5% and FMDV RLuc 0%.
Clc1ccc(-n2ncc3c(NC4CCCCCCCCCCC4)ncnc32)cc1 was read as FMDV FLuc 5% and FMDV RLuc -5%.
For CCC(=O)Nc1nnc(SCc2cc(=O)c3cc(C)ccc3[nH]2)s1 the results were FMDV FLuc -1% and FMDV RLuc -17%.
COc1cc(CN(C(=O)COc2ccc(C)cc2)c2ccccn2)cc(OC)c1OC was read as FMDV FLuc 40% and FMDV RLuc 34%.
Screening Cc1cc(N2CCOCC2)nc(Nc2ccc(NC(=O)CCc3ccccc3)cc2)n1 returned FMDV FLuc 5µM* and FMDV RLuc 4µM*.
`CCN1C(=O)c2ccccc2Sc2ccc(NC(=O)Cc3ccc(OC)c(OC)c3)cc21` gave FMDV FLuc -3% and FMDV RLuc -7%.
Screening Nc1nccnc1C(=O)NCc1ccc(Oc2cccc(F)c2)nc1 returned FMDV FLuc inconclusive and FMDV RLuc 8.9µM*.
For O=C(CSc1ccc2ccccc2n1)Nc1ccc2c(c1)CCC2 the results were FMDV FLuc 59% and FMDV RLuc -1%.
`CC(C)(C)c1ccc(N=Cc2cccs2)cc1` gave FMDV FLuc 4% and FMDV RLuc 4%.
Screening CCCc1cc(=O)oc2cc(OC(C)C(=O)OCC)ccc12 (configuration not stated) returned FMDV FLuc 5% and FMDV RLuc -2%.
C#Cc1cccc(NC(=O)C2CCCCC2)c1 was read as FMDV FLuc 77% and FMDV RLuc 25%.
`Brc1ccc(-c2csc3ncnc(Sc4nnc(C5CC5)o4)c23)cc1` gave FMDV FLuc 25µM* and FMDV RLuc inconclusive.
For O=C(Cn1c(=O)oc2cc(S(=O)(=O)N3CCCCC3)ccc21)NCc1ccc(F)cc1 the results were FMDV FLuc 15% and FMDV RLuc -15%.
COc1ccc(-c2nc(CCNc3ncccc3C#N)co2)cc1 was read as FMDV FLuc 116% and FMDV RLuc -9%.
Screening COc1ccccc1CCNC(=O)Cn1ccc2cc(S(=O)(=O)N3CCCCC3)ccc21 returned FMDV FLuc -18% and FMDV RLuc 28µM*.
`N#CC(/C(=N/S(=O)(=O)c1ccccc1)c1ccccc1)c1nc2ccccc2s1` (configuration not stated) gave FMDV FLuc 28µM* and FMDV RLuc 1%.
